The record followed here is PubChem BioAssay.

Where “and” joins values, the source holds several entries; their conditions need not be identical. Equal entries are not always repeated. Unmarked numbers belong to inactive results. The rule behind the calls is not given here.

The target in the assay is Lethal factor (Bacillus anthracis) (UniProt P15917). In words: Bacillus anthracis lethal factor inhibition, microsphere flow cytometry protease assay, validation at 10 µM (AID 588461). Conditions: multiplex microsphere protease cleavage assay, active compounds read high.
Lethal factor (Bacillus anthracis), sequence (P15917 whole entry, looked up): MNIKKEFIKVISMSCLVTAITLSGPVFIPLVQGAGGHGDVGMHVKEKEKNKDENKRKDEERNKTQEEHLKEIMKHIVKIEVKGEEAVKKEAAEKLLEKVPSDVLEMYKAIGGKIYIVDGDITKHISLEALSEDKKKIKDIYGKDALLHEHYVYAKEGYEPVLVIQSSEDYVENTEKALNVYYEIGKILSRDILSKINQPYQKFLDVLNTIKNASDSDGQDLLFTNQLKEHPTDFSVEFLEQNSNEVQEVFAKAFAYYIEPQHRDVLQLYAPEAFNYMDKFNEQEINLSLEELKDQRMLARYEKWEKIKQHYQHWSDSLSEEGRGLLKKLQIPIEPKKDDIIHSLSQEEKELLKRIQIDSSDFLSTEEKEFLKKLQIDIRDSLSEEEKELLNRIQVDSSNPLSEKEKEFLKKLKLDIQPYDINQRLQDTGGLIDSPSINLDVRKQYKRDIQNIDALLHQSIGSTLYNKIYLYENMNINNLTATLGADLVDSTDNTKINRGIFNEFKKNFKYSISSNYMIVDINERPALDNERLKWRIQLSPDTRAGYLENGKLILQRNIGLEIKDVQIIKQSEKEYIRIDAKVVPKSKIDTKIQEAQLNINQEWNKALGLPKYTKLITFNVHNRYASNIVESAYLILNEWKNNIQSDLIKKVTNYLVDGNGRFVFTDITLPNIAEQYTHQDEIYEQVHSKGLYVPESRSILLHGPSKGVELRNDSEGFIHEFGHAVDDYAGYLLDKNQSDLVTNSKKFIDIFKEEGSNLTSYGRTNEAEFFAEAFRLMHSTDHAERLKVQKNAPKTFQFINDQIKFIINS
With `CC(=O)c1c(C)[nH]c(C(=O)OCc2ccccc2)c1C`, the inhibition is -6.6%.
As to `C=C1C2(C(=O)Nc3ccc(SC(F)F)cc3)CCC(C2)C1(C)C` (centres undefined), the inhibition was 1.3%.
As for `CCNC(=O)c1c(N)sc2c1CCCCC2`, the inhibition is -5.1%.
As to `C(=C\c1ccc2ccccc2n1)/c1ccccc1`, the inhibition was -3.3%.
As for `CC12CN3CC(C)(CN(C1)C3c1ccc([N+](=O)[O-])o1)C2` (centres undefined), the figure is -5.6%; as for `O=C(CN1C(=O)/C(=C/c2cccc(Br)c2)SC1=S)Nc1cccnc1`, 4.2%; as for `COc1cc2c(cc1O)CCN(C(=O)c1ccco1)C2C` (centres undefined), 2.3%.
As for `CC(CCc1ccccc1)NCC(O)c1ccc(O)c(C(N)=O)c1` (centres undefined), the figure is 0.1%.
As for `COc1c(C=O)c(CCN(C)C(=O)c2ccc(F)cc2)cc2c1OCO2`, the figure is -4.4%; as for `O=c1ccc2c(o1)/C(=C/C=C(Cl)Cl)CCC2`, -2%.
`CCOC(=O)c1c(C)oc2cc(Br)c(OC(C)C(=O)OCC)cc12` (centres undefined): the inhibition was -2.8%.
To `CCC(=O)Oc1ccc(C(=O)Nc2ccc([N+](=O)[O-])cc2)cc1` belongs -3.6%.
As for `CC(C)CC(=O)OC1C(N2CCOCC2)c2c(ccc(/C=C/C(=O)N3CCOCC3)c2O)OC1(C)C` (centres undefined), the figure is -0.5%; as for `C/C=C/c1ccc(OCCCCN2CC(C)CC(C)C2)c(OC)c1` (centres undefined), -6%; as for `CC(C)OC(=O)CC1C(=O)NCCN1C(=S)NC(=O)c1cccs1` (centres undefined), -5.8%.
On to `COc1ccc(/C=C\c2nc(=O)c3ccccc3o2)cc1`, for which the inhibition is -3.7%.
To `Cc1ccccc1OCC(O)CN1CCN(C)CC1` (centres undefined) belongs -2.2%; to `COc1ccc(-c2cc(=Nc3ccc(C)cc3)c3ccccc3o2)cc1`, 2.9%; to `Cc1oc2c(CN3CCCC3)c(O)ccc2c(=O)c1-c1ccc(Cl)cc1`, -0.5%.
To `Cc1ccc2c(c1)c(=O)c1c3n2CCN(C(=O)CCl)C3CC1` (centres undefined) belongs -32.4%.
To `C=C(C)c1nc2cc(OC)c(OC)cc2c(=O)o1` belongs 0.1%.
Turning to `O=C(CS(=O)(=O)Cc1ccccc1)NCc1ccc2c(c1)OCO2`, the inhibition is -6.5%.
Consider `COc1ccc(NC(=O)CC(c2ccccc2)c2ccco2)cc1` (centres undefined), for which the inhibition is 9.1%.
Take `Cn1c(=O)c2c(ncn2Cc2ccccc2)n(C)c1=O`: the inhibition is 7.6%.
As for `CC1(C)S[C@@H]2[C@H](NC(=O)[C@H](N)c3ccccc3)C(=O)N2[C@H]1C(=O)O`, the inhibition is 5% and -3%.
For `CC1(C)CC(=O)C(C2(O)C(=O)Nc3ccccc32)CO1` (centres undefined), the inhibition is -6%.
As for `CC1=C/C(=N\N=C2\NC(=O)C(CC(=O)Nc3ccccc3F)S2)CC(C)(C)C1` (centres undefined), the inhibition is 2.8%.
In the case of `CN1CC2CCCC3(C1)C(=O)NC1(CCCCC1)N=C23` (centres undefined), the inhibition is -5.3%.
As for `CCCN1C[C@H](CSC)C[C@@H]2c3cccc4[nH]cc(c34)C[C@H]21`, the figure is -33.7%; as for `Nc1cccc2nc3ccccc3cc12`, 1.2%.
To `NCCc1cnc[nH]1` belongs 3.7%; to `Cc1ccc2nc(N=C(N)N)nc(C)c2c1`, -12.1%.
For `CCCc1c(OCCCCc2nn[nH]n2)ccc(C(C)=O)c1O`, the inhibition was -10.3%.
Take `Cc1nonc1CN(C)C(=O)c1ccc(OC2CCN(Cc3ccccn3)CC2)cc1`: the inhibition is -0.2%.
On to `Cc1cc(=O)c2c(O)c(O)ccc2o1`, for which the inhibition is -0.2%.
To `CC12CCC(C(=O)N3CCCCC3)([C@H](Br)C1=O)C2(C)C` (some centres undefined) belongs 0.1%; to `CC1(C)O[C@@H]2C[C@H]3[C@@H]4CCC5=CC(=O)C=C[C@]5(C)[C@@]4(F)[C@@H](O)C[C@]3(C)[C@]2(C(=O)CO)O1`, -3.9%.
Consider `COc1ccc(C(=O)OCc2cc3cccc(C)c3[nH]c2=O)cc1`, for which the inhibition is -0.5%.
As to `CC(C)C(=O)Nc1cccnc1`, the inhibition is -5.8%.
